Screening results (PubChem)
ELG1 genotox = induces genotoxicity in HEK293T cells with luciferase-tagged ELG1. HEK293T ELG1-luciferase reporter, luminescence, 16 h. Potency, µM (highest dose often 46 µM), for inactives: at the highest dose activity change, positive = activation, usual class: activators. 330,000 compounds, 1.3% hits; further: % of control where 0% means no effect; nearly all actives have a fitted effect of over 60% in size
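Cells (2,000/well) expressing the ELG1-luciferase fusion are dosed by pin tool and kept 16 hr at 37 °C, 5% CO2. Signal comes from ONE-Glo luciferase reagent after 30 min at room temperature.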
NPC1 promoter act = activates the NPC1 promoter | AID 485313 | Huh7 NPC1 promoter luciferase reporter, 24 h | 320,000 compounds, 2.4% hits | Potency, µM (doses to about 9.22 µM), for the others: at the top dose activation, actives largely listed as activators; further: % of control where 0% means no effect; nearly all actives have a fitted effect of over 60% in size
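NPC1 promoter–luciferase Huh7 cells; 24 h compound; luminescence.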
Rab9 prom act = activates the Rab9 promoter; Potency, µM (doses to about 9.22 µM), without a hit: at the highest dose activation, negative = inhibition, usual class: activators; Huh7 Rab9 promoter-luciferase reporter, luminescence, 24 h; 320,000 compounds, 2.8% hits; further: % of control where 0% means no effect; nearly all actives have a fitted effect of over 60% in size
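Using Huh7 cells stably transfected with Rab9 promoter–luciferase, compounds were incubated 24 h at 37 °C, 5% CO2; luciferase luminescence was read 10 min after reagent addition.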
Luc counter = blocks Kinase-Glo luciferase, a counter-screen artifact; Q27757; Kinase-Glo luciferase, ATP luminescence, 8 min; Potency, µM (doses to about 38.3 µM), for inactives: at the highest dose activity change, negative = inhibition, hits mostly inhibitors; 200,000 compounds, 0.28% hits; further: on the % scale 0 is the no-effect control and ±100 the full control effect; nearly all actives have a fitted effect of over 60% in size
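Light output from Kinase-Glo luciferase with luciferin and 10 uM ATP in 50 mM imidazole pH 7.2, KCl, MgCl2, Tween 20, BSA; compound pin-delivered, 8-min ambient incubation, then luminescence read.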
FLuc modulator = counter-screen for miR-21 project: firefly luciferase inhibitors or activators | purified FLuc, Km substrates, luminescence inhibition | Potency, µM (titrated, usually from 57.5 µM), without a hit: top-dose activity change, negative = inhibition, hits mostly inhibitors | 360,000 compounds, 6.9% hits;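 further: plate controls were vehicle for no effect and reference inhibitor for full effect; nearly all actives have a fitted effect of over 55% in size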
Target sequence (P08659 whole entry, looked up): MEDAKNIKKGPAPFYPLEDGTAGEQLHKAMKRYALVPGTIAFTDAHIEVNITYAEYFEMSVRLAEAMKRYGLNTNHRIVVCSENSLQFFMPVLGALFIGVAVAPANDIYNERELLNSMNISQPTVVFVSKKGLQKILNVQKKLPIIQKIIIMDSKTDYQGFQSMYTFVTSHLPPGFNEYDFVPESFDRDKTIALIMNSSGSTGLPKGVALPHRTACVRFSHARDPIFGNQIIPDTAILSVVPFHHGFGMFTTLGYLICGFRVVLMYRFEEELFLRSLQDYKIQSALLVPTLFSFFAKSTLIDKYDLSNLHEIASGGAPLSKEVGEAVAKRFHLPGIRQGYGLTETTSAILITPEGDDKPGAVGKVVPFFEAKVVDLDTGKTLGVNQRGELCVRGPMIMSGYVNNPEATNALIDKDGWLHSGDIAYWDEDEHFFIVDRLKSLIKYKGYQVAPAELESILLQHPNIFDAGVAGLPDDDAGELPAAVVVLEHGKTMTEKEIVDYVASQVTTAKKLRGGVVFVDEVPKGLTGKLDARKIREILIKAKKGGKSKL
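Biochemical qHTS of compounds, final roughly 60 µM downward over six points, against 10 nM purified firefly luciferase using Km concentrations of substrates (10 uM D-luciferin, 10 uM ATP) in Tris acetate pH 7.5 buffer; luminescence output.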
SMN2 splice up = enhancers of SMN2 splice variant expression; HEK293 SMN2-luciferase splicing reporter, luminescence, 30-36 h; Potency, µM (titrated, usually from 46.1 µM), inactives show at the highest dose activity change, positive = activation, usual class: activators; 210,000 compounds, 2.8% hits; AID 1458; further: % of control where 0% means no effect; nearly all actives have a fitted effect of over 55% in size
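qHTS luciferase splicing reporter: luminescence rises when SMN2 exon 7 is included in transfected HEK293 cells. Compound exposure lasted 30-36 h at 37C, with 4.5 mM final sodium butyrate as control, followed by a ONE-Glo read.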
* = called active by the depositor; ? = inconclusive; . = not tested or not shown; [ ] = dose if it differs, or a comment. A selection: hits, their analogues and other compounds. The true share with any hit is near 7.5%. The call rests on the fitted dose curve; in most records, active means well fitted curve in the direction sought with a large enough effect; inconclusive means small, poorly fitted or top-dose-only effect, or another doubt; inactive means no such curve, though single readings can be large; an effect the other way counts as inactive or inconclusive. Potency means the concentration at half of the fitted maximal effect.

SMILES | ELG1 genotox | NPC1 promoter act | Rab9 prom act | Luc counter | FLuc modulator | SMN2 splice up
Cc1nc2ccc(NC(=O)c3ccco3)cc2nc1C | 17.1% | 19.3% | ? | -4.1% | ? | 24.4%
Cc1sc2c(c1C)CN(C(C)(C)C)CN2C(=O)c1ccccc1 | ? | ? | ? | -2.2% | ? | ?
O=C(c1cc2ncc(Br)cn2n1)N1CCN(C(=O)c2ccco2)CC1 | -5.4% | -2.4% | -10.0% | -0.5% | 4.5% | 14.8%
COc1cc(OC)cc(C(=O)Nc2cc3c(cc2N2CCOCC2)n(C)c(=O)n3C)c1 | . | . | . | . | 0.2% | 22.3%
COc1cccc(Nc2nc(-c3sc(C)nc3C)cs2)c1 | 14.1% | 23.9% | 26.4% | . | 19µM* | .
COc1ccc(NC(=O)CN2C(=O)C(c3ccc(C(C)(C)C)cc3)=NC2(C)C)cc1Cl | . | . | . | . | -26.7% | 5.7%
COc1ccc2sc(NC(=O)c3ccco3)nc2c1 | ? | 0.501µM* | 0.355µM* | -27.2% | 0.757µM* | ?
O=C(COC(=O)c1ncc(Cl)c(Cl)c1Cl)NCCc1ccccc1 | -1.9% | 9.8% | -2.7% | . | 1.1% | .
O=S(=O)(Cc1cc(-c2ccc(Cl)cc2)no1)c1ccccc1 | 9.2µM* | ? | 3.55µM* | -0.5% | ? | 12.6µM*
Cc1nn2cc(-c3ccc(Cl)cc3)cnc2c1Cl | ? | 3.55µM* | 3.16µM* | -12.1% | ? | 5.62µM*
CC(=O)c1c(C)[nH]c(C(=O)Nc2ccc(C)c(C)c2)c1C | 10.3µM* | ? | 1.41µM* | -1.5% | 10.7µM* | .
O=C(Nc1cc(S(=O)(=O)N2CCCCC2)ccc1N1CCCCC1)C1CC1 | -4.7% | -2.7% | -0.5% | . | 1.5% | .
COC(=O)c1ccccc1NC(=O)N1CCC(N2CCN(Cc3ccc(F)cc3)C(=O)C2=O)CC1 | . | . | . | . | -7.5% | .
Cc1cccc(-c2ccc3ncnc(NCc4cccc(F)c4)c3c2)c1 | . | -3.0% | -4.5% | . | -27.4% | .
Cc1ccc(NC(=O)c2cn(-c3ccccc3)nc2-c2ccccc2)cc1 | . | . | . | . | -6.8% | .
COc1ccc(C(O)Cn2cc([N+](=O)[O-])nc2C)cc1 (stereo not drawn) | -2.1% | 0.7% | -4.9% | . | 0.4% | .
Fc1ccccc1CSc1ccc(-c2ccco2)nn1 | ? | 2.24µM* | 1.58µM* | -3.2% | 6.01µM* | 17.8µM*
CN1CCN(c2ccc(NC(=O)c3ccc(Br)o3)cc2)CC1 | 16.4µM* | 1.58µM* | ? | . | 12µM* | .
CCOc1cccc(-c2csc(C3COc4ccccc4O3)n2)c1 (stereo not drawn) | ? | ? | 3.98µM* | 0.9% | 2.13µM* | 3.98µM*
Cc1ccccc1OCC(=O)Nc1ccc2c(c1)OCO2 | ? | ? | 7.3% | -10.5% | 13.5µM* | -8.9%
CCn1ccc(C(=O)Nc2ccc(N(C)C(C)=O)cc2)n1 | ? | 21.8% | ? | -14.5% | ? | 17.7%
Cn1c(-c2ccc(F)c(F)c2)cc2onc(-c3ccccc3)c2c1=O | 2.31µM* | 0.794µM* | 1.12µM* | . | 1.35µM* | .
CC1=CC(=C2C=CC(=O)C=C2)C=C(C)N1C | -2.0% | -17.5% | -27.5% | . | -0.8% | .
Cc1oc(C)c2c(=O)cc(-c3ccc4c(c3)OCO4)cc(OC(=O)c3ccccc3Br)c12 | . | . | . | . | -28.8% | -1.6%
COc1cccc2sc3ccc(C#Cc4ccc(N)cc4)cc3c(=O)c12 | ? | 3.55µM* | 2.51µM* | . | 4.78µM* | .
SMILES | ELG1 genotox | NPC1 promoter act | Rab9 prom act | Luc counter | FLuc modulator | SMN2 splice up
CC12CCC(C(=O)Nc3ccccc3)(C(Br)C1=O)C2(C)C (stereo not drawn) | -1.4% | -0.4% | 7.7% | 2.0% | 1.9% | -1.6%
Nc1[nH]n(-c2ccccc2)c(=O)c1N=Nc1ccc2c(c1)OCCO2 | ? | 2µM* | 0.501µM* | -1.6% | 0.601µM* | 2.24µM*
O=c1[nH]c2ccccc2nc1/C=C/c1ccc(Cl)cc1 | 9.2µM* | 3.16µM* | 0.891µM* | . | ? | .
C=CCNC(=O)c1onc(CSc2ccccc2C)c1C(=O)O | 0.5% | -1.8% | -5.6% | -4.1% | -15.8% | 0.8%
Clc1ccc(N=C2SCCS2)cc1 | 9.5% | 26.7% | 27.4% | . | ? | .
Cc1ccccc1-n1ncc2c1CC(C)(C)CC2NC(=O)CCN1CCCCC1=O (stereo not drawn) | 5.5% | -1.3% | 4.7% | . | 4.2% | .
Cc1c(NC(=O)c2ccc(N3CCCC3)c([N+](=O)[O-])c2)cccc1-c1nc2ccccc2s1 | -4.5% | 1.3% | 16.6% | 5.6% | 2.69µM* | -36.8%
CNC(=O)N(O)C1N(NC(=O)Nc2cccc3ccccc23)C(=S)SC1(C)C (stereo not drawn) | 4.0% | -4.2% | -1.1% | 0.0% | -1.4% | 7.08µM*
COc1ccc(Nc2ncc(C(=O)N3CCN(Cc4ccccc4)CC3)c3ccccc23)cc1 | -9.3% | 0.6% | -7.9% | 1.2% | 19µM* | -40.9%
CCCC(=O)Nc1ccccc1NC(=O)c1ccc(OCC)cc1 | -3.3% | -7.5% | 0.6% | 1.5% | 1.2% | -9.3%
O=C(Nc1ccc(N2CCOCC2)cc1)Nc1cnsn1 | 14.5% | ? | ? | -8.8% | 16.9µM* | 12.6µM*
CCCn1cnc2cc(NCc3ccccn3)ccc21 | ? | 3.16µM* | 3.16µM* | -5.2% | 12µM* | 12.6µM*
COc1ccccc1NC(=O)Nc1ccc2c(c1)nnn2C | 13µM* | ? | 3.16µM* | -7.2% | 12µM* | ?
O=C(Nc1cccc(F)c1)C1CCN(c2nc3ccccc3[nH]2)CC1 | . | . | . | . | 4.3% | .
CC(=O)OCOC(c1ccc2ccccc2c1)P(=O)(OCOC(C)=O)OCOC(C)=O (stereo not drawn) | . | . | . | . | . | -22.2%
Clc1ccc2oc(-c3cccnc3)nc2c1 | 8.6% | ? | ? | -1.8% | 15.1µM* | -2.3%
CN(C)c1ccc(NC(=O)c2cnsn2)cc1 | ? | ? | ? | ? | 3.01µM* | .
CCOC(=O)c1ccc(NC(=O)CCCc2nc(-c3cc(OC)c(OC)c(OC)c3)no2)cc1 | . | . | . | . | -6.2% | -4.4%
Cc1cccc(NC(=O)c2c(O)c3ccccc3n(C)c2=O)c1 | ? | 2.82µM* | 2µM* | . | ? | .
COc1cccc(OC)c1C1=CC(=O)C[C@H](c2ccc3c(c2)OCO3)C1 | -1.1% | -1.2% | -3.2% | . | 0.2% | .
Cc1ccc(C(=O)N/N=C/c2c[nH]c3ccccc23)o1 | ? | 17.8% | 25.5% | . | 23.9µM* | .
O=C(Oc1ccc(OC(=O)C2CCC2)cc1)C1CCC1 | -0.4% | -2.8% | -5.1% | 5.4% | ? | -5.8%
O=C(NCCc1ccccc1)c1c(F)cccc1F | ? | 1.58µM* | 1.41µM* | -6.8% | 16.9µM* | .
COc1ccc(-c2nn(-c3ccccc3)cc2C(=O)O)cc1OC | 7.0% | 3.5% | 8.2% | 10.2% | 15.1µM* | 3.3%
